Experimental data reported in PubChem BioAssay AID1159580 (chemical genetic matrix, 2015).
“And” between values parts separate entries of the source, which are not always exact repeats. Equal entries are not always repeated. The campaign covered roughly 5,500 compounds. About 2,000 (36%) were called active. Inconclusive results (about 18%) are left out. Cut-off read from the data, not from the text of the source: active = normalized growth mostly below about 0.91 (no sharp cut-off); inconclusive = no clear call, values can overlap the other calls; inactive = mostly above about 0.92. This is one part of the list.

Assay: chemical genetic growth profiling, strain panel (AID 1159580);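 note: tested at 20 µM; growth read once vehicle control cultures reached saturation at 30 °C; 1 = growth at the plate median or of vehicle wells; lower values mean less growth of the strain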
Details: S. cerevisiae deletion strains, growth OD

Measured: normalized growth

N=C(N)N
inactive: locus YAL013W, strain DEP1, active compounds read low 1.01 | locus YAL021C, strain ccr4, active compounds read low 0.995 | locus YAL026C, strain drs2, active compounds read low 0.994 | locus YAL030W, strain snc1, active compounds read low 0.993 | locus YBL061C, strain skt5, active compounds read low 0.992 | locus YBR009C, strain hhf1, active compounds read low 1.01 | locus YBR021W, strain FUR4, active compounds read low 1.03 | locus YBR023C, strain chs3, active compounds read low 1.01 | locus YBR171W, strain sec66, active compounds read low 0.977 | locus YBR229C, strain ROT2, active compounds read low 0.999 | locus YBR231C, strain swc5, active compounds read low 0.98 | locus YBR279W, strain paf1, active compounds read low 0.993 | locus YCL011C, strain gbp2, active compounds read low 1.01 | locus YCL016C, strain dcc1, active compounds read low 1.01 | locus YCL029C, strain bik1, active compounds read low 0.963 | locus YCL061C, strain MRC1, active compounds read low 0.996 | locus YCL069W, strain vba3, active compounds read low 0.998 | locus YCR088W, strain abp1, active compounds read low 0.992 | locus YDL005C, strain med2, active compounds read low 0.987 | locus YDL035C, strain GPR1, active compounds read low 1.03 | locus YDL040C, strain nat1, active compounds read low 1 | locus YDL074C, strain BRE1, active compounds read low 1.01 | locus YDL101C, strain DUN1, active compounds read low 0.991 | locus YDL134C, strain PPH21, active compounds read low 1.01 | locus YDL185W, strain tfp1, active compounds read low 0.968 | locus YDL192W, strain arf1, active compounds read low 0.982 | locus YDR001C, strain nth1, active compounds read low 0.994 | locus YDR069C, strain doa4, active compounds read low 0.983 | locus YDR101C, strain arx1, active compounds read low 0.994 | locus YDR137W, strain rgp1, active compounds read low 1 | locus YDR150W, strain NUM1, active compounds read low 0.992 | locus YDR159W, strain sac3, active compounds read low 0.929 | locus YDR162C, strain NBP2, active compounds read low 0.996 | locus YDR195W, strain ref2 0.943 | locus YDR297W, strain sur2, active compounds read low 0.993 | locus YDR318W, strain mcm21, active compounds read low 0.981 | locus YDR334W, strain swr1, active compounds read low 0.992 | locus YDR335W, strain msn5, active compounds read low 1.06 | locus YDR388W, active compounds read low 0.972 | locus YDR392W, strain spt3, active compounds read low 0.875 | locus YDR502C, strain sam2, active compounds read low 0.999 | locus YEL003W, strain gim4, active compounds read low 0.992 | locus YEL037C, strain rad23, active compounds read low 0.998 | locus YEL061C, strain CIN8 (second series), active compounds read low 1 | locus YEL061C, strain CIN8, active compounds read low 0.996 | locus YER015W, strain faa2, active compounds read low 0.999 | locus YER016W, strain bim1, active compounds read low 0.997 | locus YER110C, active compounds read low 0.976 | locus YER111C, strain swi4, active compounds read low 0.998 | locus YER155C, strain BEM2 (second series), active compounds read low 0.976 | locus YER155C, strain BEM2, active compounds read low 1 | locus YER167W, strain BCK2, active compounds read low 1.02 | locus YFR010W, strain ubp6, active compounds read low 0.995 | locus YGL078C, strain dbp3, active compounds read low 1 | locus YGL086W, strain mad1, active compounds read low 1.01 | locus YGL167C, strain pmr1, active compounds read low 1 | locus YGL173C, strain kem1, active compounds read low 0.987 | locus YGL227W, strain vid30, active compounds read low 0.991 | locus YGL240W, strain doc1, active compounds read low 0.999 | locus YGL248W, strain PDE1, active compounds read low 1 | locus YGL253W, strain hxk2, active compounds read low 1 | locus YGR078C, strain PAC10, active compounds read low 0.997 | locus YGR135W, strain pre9, active compounds read low 1 | locus YGR229C, strain SMI1, active compounds read low 1.04 | locus YGR252W, strain gcn5, active compounds read low 1.13 | locus YHR013C, strain ard1, active compounds read low 1.01 | locus YHR027C, strain rpn1, active compounds read low 1.01 | locus YHR030C, strain SLT2, active compounds read low 1 and 1.05 | locus YHR079C, strain IRE1 (second series), active compounds read low 0.977 | locus YHR079C, strain IRE1, active compounds read low 1.03 | locus YHR094C, strain hxt1, active compounds read low 0.974 | locus YHR129C, strain ARP1, active compounds read low 0.992 | locus YHR142W, strain chs7, active compounds read low 1.02 | locus YHR200W, strain rpn10, active compounds read low 0.992 | locus YIL066C, strain RNR3, active compounds read low 0.994 | locus YIL073C, strain SPO22, active compounds read low 0.9 | locus YIL125W, strain kgd1, active compounds read low 0.991 | locus YIR030C, strain dcg1, active compounds read low 0.99 | locus YJL092W, strain hpr5, active compounds read low 0.999 | locus YJL095W, strain BCK1 (second series), active compounds read low 0.998 | locus YJL095W, strain BCK1, active compounds read low 0.993 and 1.05 | locus YJL115W, strain asf1, active compounds read low 0.99 | locus YJL129C, strain trk1, active compounds read low 0.985 | locus YJL134W, strain LCB3, active compounds read low 0.997 | locus YJL154C, strain vps35, active compounds read low 0.994 | locus YJL164C, strain tpk1, active compounds read low 1.01 | locus YJL166W, strain qcr8, active compounds read low 1.01 | locus YJL168C, strain set2, active compounds read low 0.975 | locus YJL187C, strain SWE1 (second series), active compounds read low 0.946 | locus YJL187C, strain SWE1, active compounds read low 0.993 | locus YJR043C, strain POL32, active compounds read low 0.999 | locus YJR066W, strain TOR1, active compounds read low 0.957
